Bioassay records as filed in PubChem BioAssay.
The list is not random: actives were taken first. Their share in the collection is about 3.6%.
PLK1 PBD block: qHTS for Inhibitors of PLK1-PDB (polo-like kinase 1 - polo-box domain): Primary Screen. Plk1 PBD binding of FITC phosphopeptide, fluorescence polarization. Potency, µM, actives largely listed as inhibitors. actives 2.8% (n = 360,000). AID 720504, 2013; further: series mostly up to about 57 µM; nearly all actives have a fitted effect of over 65% in size
Target sequence (P53350 whole entry, looked up, the tested form may be a part): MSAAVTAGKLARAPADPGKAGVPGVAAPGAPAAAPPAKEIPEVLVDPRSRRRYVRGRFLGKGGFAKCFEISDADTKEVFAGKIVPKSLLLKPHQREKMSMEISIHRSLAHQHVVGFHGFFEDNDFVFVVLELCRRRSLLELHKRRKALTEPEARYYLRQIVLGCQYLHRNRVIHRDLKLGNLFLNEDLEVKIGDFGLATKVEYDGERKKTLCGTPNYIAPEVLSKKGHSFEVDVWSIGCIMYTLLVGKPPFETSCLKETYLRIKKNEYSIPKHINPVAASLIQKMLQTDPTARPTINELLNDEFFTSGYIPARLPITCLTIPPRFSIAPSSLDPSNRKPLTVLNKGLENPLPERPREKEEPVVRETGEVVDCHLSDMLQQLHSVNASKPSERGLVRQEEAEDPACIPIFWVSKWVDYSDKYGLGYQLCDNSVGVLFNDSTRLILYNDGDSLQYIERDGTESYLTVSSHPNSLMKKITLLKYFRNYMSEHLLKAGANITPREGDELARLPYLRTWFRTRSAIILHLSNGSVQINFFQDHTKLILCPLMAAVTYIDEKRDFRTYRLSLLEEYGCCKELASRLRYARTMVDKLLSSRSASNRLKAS
Rango release inh: qHTS Assay for Inhibitors of RanGTP induced Rango (Ran-regulated importin-beta cargo) - Importin beta complex dissociation; Snurportin-1 (Homo sapiens) + GTP-binding nuclear protein Ran (Homo sapiens) + Importin …; Biochemical FRET Rango-importin beta, RanGTP-induced dissociation; Potency, µM (top dose mostly 46.1 µM); actives 0.071% (n = 340,000); calls by dose curve; further: nearly all actives have a fitted effect of over 45% in size
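Rango (0.1 uM)–importin beta (0.25 uM) complex; RanGTP-RCC1 trigger; 45 min RT; CFP/YFP FRET read.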
KAT2A inh: qHTS Assay for Inhibitors of GCN5L2. AID 504327, 2011. Potency, µM (titrated, usually from 58.9 µM), hits mostly inhibitors. Histone acetyltransferase KAT2A (Homo sapiens), Q92830. actives 0.21% (n = 390,000). GCN5L2 HAT assay, ThioGlo1 CoA-SH fluorescence
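GCN5L2 (20 nM) in 50mM HEPES pH 7.5, 0.1mM EDTA, 0.01% Tween-20 preincubated 15 min with compounds at room temperature. Reaction started with H3(1-25) 75uM, acetyl-CoA 70uM, ThioGlo1 50uM; CoA-thiol fluorescence (Ex340/Em540) read at 0 and 20 min.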
PI5P4K alpha inh: qHTS for Inhibitors of phosphatidylinositol 5-phosphate 4-kinase (PI5P4K) | max response, % | actives 1.2% (n = 330,000) | PI5P4Kalpha enzyme, ADP-Glo luminescence, 60 min; active compounds read low; active means max response of -50% or lower; inconclusive means between -30% and -50%; inactive means -30% or higher; further: value at the top dose of about 77 µM
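qHTS, 1536-well: enzyme/substrate mix, compound by pin tool, 5 microM ATP final; RT 60 min; ADP-Glo reagents 1 (45 min) then 2 (30 min); luminescence.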
VDR inhibitor: Inhibitors of the vitamin D receptor (VDR): qHTS; Potency, µM, most hits filed as inhibitors; Vitamin D3 receptor (Homo sapiens), P11473; AID 504847, 2011; VDR-SRC2-3 peptide fluorescence polarization, 2 h; actives 0.93% (n = 400,000)
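Fluorescence polarization assay measuring small-molecule disruption of VDR binding to the coregulator peptide SRC2-3. Compounds were pin-transferred (23 nl) into the reagent mix and incubated 2 h at room temperature before reading.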
Rango complex inh: qHTS Assay for Inhibitors of Rango (Ran-regulated importin-beta cargo) - Importin beta complex formation; Potency, µM (doses to about 92.2 µM); Importin subunit beta-1 (Homo sapiens), Q14974; AID 540263, 2011; Rango CFP/YFP FRET sensor + importin beta, 45 min; actives 0.031% (n = 340,000); calls by dose curve; further: nearly all actives have a fitted effect of over 15% in size
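Inhibition scored from the CFP 486 nm/YFP 530 nm FRET ratio 45 min after adding 0.125 microM importin beta to 50 nM Rango biosensor preincubated 5 min with compound (room temperature, PBS with DTT, Tween-20, BSA). No-importin wells as positive control.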
USP1 UbRho: Inhibitors of USP1/UAF1: Hit Validation in Primary Assay; AID 540327, 2011; shares compounds with VDR inhibitor; Potency, µM (series often up to 114 µM), actives largely listed as inhibitors; Ub-Rhodamine cleavage, fluorescence kinetic read; actives 50% (n = 50)
VDR inh confirm: qHTS for Inhibitors of the vitamin D receptor (VDR): Hit Validation in Primary Screen. shares compounds with VDR inhibitor. VDR-coactivator inhibition assay, qHTS confirmation. Potency, µM, actives largely listed as inhibitors. actives 89% (n = 840). AID 602199, 2012
VDR FP: qHTS for Inhibitors of the vitamin D receptor (VDR): Hit Validation using a Fluorescein Assay; shares compounds with VDR inhibitor; VDR-coactivator binding, fluorescein fluorescence polarization; Potency, µM (top dose mostly 57.1 µM), usual class: inhibitors; actives 48% (n = 840)
VDR bla reporter: qHTS for Inhibitors of the vitamin D receptor (VDR): Hit Validation using a Beta-Lactamase Assay. Potency, µM (highest dose often 46.1 µM), most hits filed as inhibitors. VDR beta-lactamase reporter cells, FRET ratio; cells co-treated with VDR agonist LG190178. shares compounds with VDR inhibitor. actives 23% (n = 840)
VDR viability: qHTS for Inhibitors of the vitamin D receptor (VDR): Hit Validation using a Cytotoxicity Assay; shares compounds with VDR inhibitor; cytotoxicity counter-screen, cell viability, qHTS; Potency, µM (top dose mostly 48.3 µM), actives largely listed as cytotoxic; actives 18% (n = 840); AID 602204, 2012; further: nearly all actives have a fitted effect of over 75% in size
TbPYK confirm: qHTS of Trypanosoma Brucei Inhibitors: Confirmatory Assay for Cherry-picked Compounds; shares compounds with PLK1 PBD block; recombinant TbPYK, Kinase-Glo ATP luminescence; Potency, µM (doses to about 76.9 µM), usual class: inhibitors; actives 67% (n = 890); AID 720569, 2013; further: nearly all actives have a fitted effect of over 70% in size
TbPYK ADP-Glo: qHTS of Trypanosoma Brucei Inhibitors: Orthogonal Assay for Cherry-picked Compounds | shares compounds with PLK1 PBD block | recombinant TbPYK, ADP-Glo luminescence, 60 min | Potency, µM (titrated, usually from 76.9 µM), most hits filed as inhibitors | actives 62% (n = 890) | AID 720584, 2013; further: nearly all actives have a fitted effect of over 75% in size
Hits are given with their value; i = inactive; ? = inconclusive; nt = no result shown. Unless noted, the call rests on the fitted dose curve; in most records, active means well fitted curve in the direction sought with a large enough effect; inconclusive means small, poorly fitted or top-dose-only effect, or another doubt; inactive means no such curve, though single readings can be large; an effect the other way counts as inactive or inconclusive.

SMILES	PLK1 PBD block	Rango release inh	KAT2A inh	PI5P4K alpha inh	VDR inhibitor	Rango complex inh	VDR inh confirm	VDR FP	VDR bla reporter	VDR viability	others
CN1C(=O)C(=Cc2ccccc2OS(=O)(=O)c2ccccc2)C(=O)N(C)C1=O	5.3µM	i	i	i	25µM	?	27	11µM	i	i	TbPYK confirm=20µM;TbPYK ADP-Glo=?
COC(=O)Cn1cc(C=C2C(=O)NC(=O)NC2=O)c2ccccc21	?	i	i	i	i	i	nt	nt	nt	nt
CCCCCC(O)C1C(=O)OC(C)C(O)\C=C/C=C\C=C/C=C\C=C(\C)C(O)C(O)C(O)CC(O)CC(O)CC(O)CC(O)CC1O (stereo not given)	nt	nt	i	nt	i	nt	nt	nt	nt	nt
C[C@@H](N)Cn1ccc2cc(F)c(Cl)cc21	nt	nt	i	nt	i	nt	nt	nt	nt	nt
O=C(O)CCn1cc(C=C2C(=O)NC(=S)NC2=O)c(-c2ccccc2)n1	2.7µM	i	i	-91	10µM	i	21	?	i	i	TbPYK confirm=1.6µM;TbPYK ADP-Glo=4.5µM
COc1cc2c(cc1O)[C@H]1Cc3ccc(OC)c(O)c3CN1CC2	nt	nt	i	nt	i	nt	nt	nt	nt	nt	USP1 UbRho=?
COc1ccc(CC2c3cc(OC)c(OC)cc3CCN2C)cc1O (stereo not given)	i	i	i	i	i	i	nt	nt	nt	nt
Cc1c(C=C2C(=O)N(C)C(=O)N(C)C2=O)c(=O)n(-c2ccccc2)n1C	?	i	i	i	i	i	nt	nt	nt	nt
O=C(O)/C=C/C(=O)c1ccc2c(c1)CCc1ccccc1-2	6µM	i	i	?	3.5µM	i	3.8	?	?	?	TbPYK confirm=13µM;TbPYK ADP-Glo=16µM
CCOC(=O)c1ncc2[nH]c3ccc(OCc4ccccc4)cc3c2c1COC	nt	nt	?	nt	i	nt	nt	nt	nt	nt
CC(C)c1ccc(NC(=O)CN2C(=O)CN=C(c3ccccc3)c3ccccc32)cc1	nt	nt	i	nt	i	nt	nt	nt	nt	nt
CC(=O)c1c(O)n(-c2cccc(Cl)c2)c(=O)[nH]c1=O (tested in a mixture with another compound)	i	i	i	i	i	?	nt	nt	nt	nt
CCCCc1nc2ccccc2c(=O)n1-c1cccc(OC)c1	nt	nt	i	nt	i	nt	nt	nt	nt	nt
N#CC(C#N)=NNc1ccc(-n2ccc(C(F)(F)F)n2)cc1	?	i	?	i	20µM	i	3	?	?	?
Nc1ccc2c(c1)Cc1ccccc1-2	i	i	i	i	i	i	nt	nt	nt	nt
CS(=O)(=O)N1CCC2(CCCN(Cc3ccncc3)C2)CC1	nt	nt	i	nt	i	nt	nt	nt	nt	nt
O=C1NC(=O)C(=Cc2ccccc2OCCOc2ccc([N+](=O)[O-])cc2)C(=O)N1	6µM	i	i	?	45µM	?	27	10µM	i	?
CC(=O)[C@@H]1CC[C@@H]2[C@@H]3CCC4=CC(=O)CC[C@@]4(C)[C@H]3CC[C@]21C	nt	nt	i	nt	?	nt	nt	nt	nt	nt
CS(=N)(=O)CC[C@@H](N)C(=O)O (stereo not given in full)	nt	nt	i	nt	i	nt	nt	nt	nt	nt
CN1CC[C@]2(C)c3cc(O)ccc3N(C)[C@@H]12	nt	nt	i	nt	?	nt	nt	nt	nt	nt	USP1 UbRho=?
O=C(/C=C/c1ccccc1)c1c(O)n(CCc2ccccc2)c(=O)[nH]c1=O	i	i	i	i	?	i	2	?	18µM	i
O=C1NC(=S)NC(=O)C1=Cc1cccn1-c1ccc(O)cc1	2.4µM	i	?	-84	25µM	?	8.4	?	?	?	TbPYK confirm=7.1µM;TbPYK ADP-Glo=16µM
CCOc1ccc(CN(CCc2ccc3c(c2)OCO3)Cc2cc(OC)ccc2O)cc1	nt	nt	i	nt	i	nt	nt	nt	nt	nt
COc1ccc(/C=C2/C(=O)NC(=S)N(C3CC3)C2=O)cc1CN1C(=O)c2ccccc2C1=O	2.7µM	i	i	-88	45µM	i	11	7.9µM	i	?
CC(C)[C@H](NC(=O)[C@H](CCC(=O)O)NC(=O)[C@H](Cc1ccccc1)NC(=O)[C@@H](C)NC(=O)[C@@H](N)Cc1ccc(O)cc1)C(=O)N[C@H](C(=O)NCC(N)=O)C(C)C	nt	nt	i	nt	i	nt	nt	nt	nt	nt
NC(Cc1cc(O)c(O)cc1O)C(=O)O (stereo not given)	nt	nt	0.63µM	nt	45µM	nt	nt	nt	nt	nt	USP1 UbRho=12µM
NC(N)=Nc1ccc2[nH]c3c(c2c1)C[C@@]1(O)[C@H]2Cc4ccc(O)c5c4[C@@]1(CCN2CC1CC1)[C@H]3O5	0.95µM	i	3.5µM	?	35µM	i	nt	nt	nt	nt	USP1 UbRho=?
CC(C)n1c(O)c(C2c3cc(Cl)ccc3Oc3[nH]c(=O)n(C(C)C)c(=O)c32)c(=O)[nH]c1=O (stereo not given)	1.3µM	i	28µM	?	8.9µM	i	4.2	?	5.2µM	?
